# Assay results: PubChem BioAssay AID588579 (National Center for Advancing Translational Sciences (NCATS), 2011)
# The whole screen tested about 400,000 compounds, of which about 2,200 (0.55%) were called active. Entries that show only a call come without a potency. Not shown: some 1% with an inconclusive outcome. This excerpt belongs to a sample that is enriched for actives. A number with no mark means an inactive call. Calls come from the whole dose curve; as a rule, active = well fitted inhibition curve with a large enough effect; inconclusive = small, poorly fitted or top-dose-only effect, or another doubt; inactive = no such curve, though single readings can be large or run the other way.
# Biological target: DNA polymerase kappa (Homo sapiens) (UniProt Q9UBT6)
# Sequence (Q9UBT6 whole entry, looked up): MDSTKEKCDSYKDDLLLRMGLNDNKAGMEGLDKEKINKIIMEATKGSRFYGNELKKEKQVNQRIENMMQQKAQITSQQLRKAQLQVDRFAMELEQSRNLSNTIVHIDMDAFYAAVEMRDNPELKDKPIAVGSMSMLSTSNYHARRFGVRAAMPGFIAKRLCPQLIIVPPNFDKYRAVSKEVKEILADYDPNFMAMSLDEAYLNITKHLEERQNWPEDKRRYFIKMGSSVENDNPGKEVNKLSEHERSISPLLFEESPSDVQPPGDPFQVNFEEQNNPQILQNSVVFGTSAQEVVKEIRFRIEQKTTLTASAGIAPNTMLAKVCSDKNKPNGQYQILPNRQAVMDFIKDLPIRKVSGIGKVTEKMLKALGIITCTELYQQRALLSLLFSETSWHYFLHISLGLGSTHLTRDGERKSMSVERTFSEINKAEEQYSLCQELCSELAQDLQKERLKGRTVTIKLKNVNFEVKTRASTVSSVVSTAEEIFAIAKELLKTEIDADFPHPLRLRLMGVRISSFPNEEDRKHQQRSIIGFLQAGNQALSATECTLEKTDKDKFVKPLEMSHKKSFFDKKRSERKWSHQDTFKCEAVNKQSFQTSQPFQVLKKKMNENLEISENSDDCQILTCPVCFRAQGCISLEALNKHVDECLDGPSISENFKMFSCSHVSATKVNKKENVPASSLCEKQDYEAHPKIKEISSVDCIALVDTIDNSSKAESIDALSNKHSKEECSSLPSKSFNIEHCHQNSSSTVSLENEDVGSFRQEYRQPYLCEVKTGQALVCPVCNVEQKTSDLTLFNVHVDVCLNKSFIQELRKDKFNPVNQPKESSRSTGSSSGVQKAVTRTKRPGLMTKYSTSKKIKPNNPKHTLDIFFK
# Experiment: qHTS for Inhibitors of Polymerase Kappa
# Settings: purified Pol kappa, fluorescent DNA synthesis assay, 10 min; series mostly up to 107 µM
# Procedure, shortened: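 First, compounds were pin-transferred onto 10 nM Pol kappa. After 15 min at room temperature, substrate was added to 50 nM final. Fluorescence was then measured kinetically at 0 and 10 min.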
# Potency is the fitted concentration of half-maximal effect.
Compound,Potency,"activity, negative = inhibition"
Cc1cc(C(=O)OCC(=O)NCc2ccco2)c(C)n1-c1ccccc1,79.4 µM (active),–
CN(C(=N)N)c1ccc(/C=C2\C=Cc3ccccc32)cc1,inactive,–
CN(C)c1ccc(/C=c2\[nH]c(=O)/c(=C/c3ccc(N(C)C)cc3)[nH]c2=O)cc1,inactive,–
CCN(CC)CCOc1ccc2c(c1)C(=NNC(=O)c1ccccn1)c1cc(OCCN(CC)CC)ccc1-2,10 µM (active),–
C=C1/C(=C\C=C2\CCCC3(C)C2CCC3C(C)/C=C/C(O)C2CC2)CC(O)CC1O (stereo unspecified),inactive,–
O=c1cc(-c2ccc(O)c(O)c2)oc2cccc(O)c12,6.31 µM (active),–
COc1cccc(Cn2c(=O)cnc3cncnc32)c1,inactive,–
COc1ccccc1-n1c(-c2cc(-c3ccco3)[nH]n2)n[nH]c1=S,17.8 µM (active),–
CS(=O)(=O)N1CCC2(CCN(c3ccncc3)CC2)CC1,inactive,–
Cc1ccc(/C=C(\C#N)C(=O)Nc2cc(C)ccc2C)cc1,inactive,–
N#C/C(=C\c1ccc(O)c(O)c1)C(N)=O,10 µM (active),–
FC(F)(F)c1ccccc1-c1cc(NCc2ccccc2)ncn1,inactive,–
Cc1ccc(/C=C/C(=O)Nc2ccc([N+](=O)[O-])c(NC(=O)/C=C/c3ccc(C)o3)c2)o1,28.2 µM (active),–
O=C1COc2ccc(-c3csc(-c4ccc(Cl)cc4)n3)cc2N1,inactive,–
NCCC(=O)c1ccccc1N,–,1.11% [at 19.4 µM]
C=CCOC(=O)C(=C)C,inactive,–
O=C(CSc1nc(O)c(Cc2ccccc2)c(=O)[nH]1)Nc1nc2c(s1)CCCC2,inactive,–
CNc1ncnc2ccc(-c3cccc(NS(C)(=O)=O)c3)cc12,inactive,–
CCOC(=O)Cn1c(=O)sc2cccc(Cl)c21,–,-6.5% [at 12 µM]
COc1cc2nc(Cl)nc(NC3CC3)c2cc1OC,inactive,–
CC(C)C1=CC2=CC[C@@H]3[C@](C)(CO)CCC[C@]3(C)C2CC1 (stereo partly specified),inactive,–
Cc1nc2cnc(N3CCNCC3)nc2n(Cc2ccc(F)cc2)c1=O,inactive,–
CC(C)=CCC[C@]1(C)[C@@H](CC=C(C)C)C[C@@]2(CC=C(C)C)C(=O)[C@]1(C(=O)C(C)C)C(=O)C(CC=C(C)C)=C2O,–,-7.28% [at 19.4 µM]
Cc1c(C)n(Cc2ccc(Cl)cc2)c2ccc(C(=O)N3CCN(c4ccccc4F)CC3)cc12,inactive,–
COc1ccc(C(=O)N2CCC3(CC2)CCN(c2ccccn2)CC3)cc1,inactive,–
CC1CCN(C(=O)COC(=O)CCC(=O)c2cccs2)CC1,inactive,–
